Source: the antibiotic and cytotoxicity screens of Wong et al. (2023)
The whole screen tested about 39,000 compounds, of which about 1,500 (3.8%) were called active. This is one part of a sample in which actives are shown more often than they occur.

tested on: HSkMC (human skeletal muscle cells); assay: cytotoxicity call (relative viability < 0.9); settings: 10 µM

Structure (SMILES)	cytotoxicity call
COC(=O)C[C@H]1C=C[C@H](N)[C@H](CO)O1	inactive
C[C@@H]1CCCCO[C@@H](CN(C)C(=O)Nc2cccc3ccccc23)[C@H](C)CN([C@H](C)CO)C(=O)c2cc(NS(=O)(=O)c3cccs3)ccc2O1	inactive
C[C@H]1CN([C@@H](C)CO)C(=O)Cc2cc(NC(=O)Nc3ccc(C(F)(F)F)cc3)ccc2O[C@H]1CN(C)Cc1ccc(-c2ccccc2)cc1	active
COc1ccc([Si](C)(C)[C@H]2[C@H](CC(=O)N3Cc4ccccc4C[C@H]3CO)O[C@@]3(C(=O)N(Cc4cccc(N5CCC5=O)c4)c4ccccc43)[C@@H]2C)cc1	inactive
COc1ccc(C#Cc2ccc3c(c2)[C@]2(C(=O)N3)[C@H](c3ccccc3OCCO)N3[C@H](c4ccccc4)[C@H](c4ccccc4)OC(=O)[C@H]3[C@@H]2C(=O)NC[C@H](O)c2ccccc2)cc1	inactive
C[C@@H]1CCCCO[C@H](CN(C)Cc2ccncc2)[C@H](C)CN([C@@H](C)CO)C(=O)c2cc(NC(=O)c3ccccc3)ccc2O1	active
C[C@@H]1CCCCO[C@@H](CN(C)C(=O)C2CCCCC2)[C@@H](C)CN([C@@H](C)CO)C(=O)c2cc(NC(=O)Nc3ccc4c(c3)OCO4)ccc2O1	inactive
C[C@H]1CN([C@@H](C)CO)C(=O)Cc2cc(NC(=O)Nc3cc(Cl)cc(Cl)c3)ccc2O[C@H]1CN(C)S(=O)(=O)c1ccc(Cl)cc1	active
C[C@H](CO)N1C[C@H](C)[C@H](CN(C)C(=O)Nc2ccc(F)cc2)Oc2ccc(NS(=O)(=O)c3cn(C)cn3)cc2CC1=O	inactive
COc1ccc(NC(=O)Nc2ccc3c(c2)C(=O)N([C@H](C)CO)C[C@@H](C)[C@@H](CN(C)Cc2ccc(C(=O)O)cc2)OCCCC[C@H](C)O3)cc1	inactive
O=C(C[C@H]1CC[C@@H](NS(=O)(=O)c2ccccc2)[C@H](CO)O1)NCc1ccncn1	inactive
Cn1cnc(S(=O)(=O)N2C[C@@H](O)COC[C@H]3O[C@H](CC(=O)NC4CCC4)CC[C@@H]32)c1	inactive
Cc1cccc(CN(C)C[C@@H]2Oc3ncc(-c4cccc(C(F)(F)F)c4)cc3C(=O)N([C@H](C)CO)C[C@@H]2C)c1	inactive
Cc1ccc(S(=O)(=O)N(C)C[C@@H]2OCCCC[C@H](C)Oc3ccc(NC(=O)Nc4c(C)noc4C)cc3C(=O)N([C@H](C)CO)C[C@H]2C)cc1	inactive
CN(C)CCCNC(=O)C[C@@H]1CC[C@H]2[C@H](COc3ccc(NC(=O)NC4CCCC4)cc3C(=O)N2C)O1	inactive
O=C(C[C@H]1CC[C@H]2[C@@H](COC[C@H](O)CN2S(=O)(=O)c2ccccc2)O1)NCCN1CCCCC1	inactive
CC(=O)Oc1ccccc1C(=O)Nc1ncc([N+](=O)[O-])s1	active
c1ccc(-c2nc(C34CC5CC(CC(C5)C3)C4)cs2)cc1	inactive
CO[C@H]1CN(C)C(=O)c2cc(NS(=O)(=O)CC(F)(F)F)ccc2OC[C@@H](C)N(Cc2ccccn2)C[C@H]1C	inactive
COc1ccc(S(=O)(=O)Nc2ccc3c(c2)C(=O)N([C@@H](C)CO)C[C@H](C)[C@@H](CN(C)C(=O)c2ccccc2)OCCCC[C@H](C)O3)cc1	inactive

Structure (SMILES)	cytotoxicity call
CCCC(=O)Nc1ccc2c(c1)C(=O)N(C)C[C@H](OC)[C@@H](C)CN(S(=O)(=O)c1cn(C)cn1)[C@@H](C)CO2	inactive
CCN1C(=O)[C@H]2[C@@H](O)CS[C@H]2C1=O	inactive
C[C@@H]1CN([C@@H](C)CO)C(=O)c2cc(NC(=O)Nc3ccc(F)cc3)ccc2O[C@@H]1CN(C)Cc1ccc(-c2ccccc2)cc1	active
COCC(=O)N1C[C@@H](C)[C@H](OC)CN(C)C(=O)c2ccc(NC(=O)c3ccc(OC)cc3)cc2OC[C@H]1C	inactive
C[C@@H]1CN([C@@H](C)CO)C(=O)c2cc(NC(=O)Nc3ccc(C(F)(F)F)cc3)ccc2O[C@@H](C)CCCCO[C@H]1CN(C)CC1CCCCC1	inactive
C[C@@H]1CCCCO[C@H](CN(C)Cc2ccncc2)[C@H](C)CN([C@@H](C)CO)C(=O)c2cc(NC(=O)Nc3ccc(F)cc3)ccc2O1	inactive
C[C@@H]1CN([C@@H](C)CO)C(=O)c2cc(NC(=O)Nc3ccc(C(F)(F)F)cc3)ccc2O[C@@H](C)CCCCO[C@@H]1CN(C)C(=O)Nc1cccc2ccccc12	active
COc1cccc(S(=O)(=O)Nc2ccc3c(c2)[C@@H]2C[C@H](CC(=O)N4CCCCC4)O[C@H](CO)[C@@H]2O3)c1	inactive
C[C@H]1CCCCO[C@H](CN(C)Cc2ccc(C(F)(F)F)cc2)[C@@H](C)CN([C@@H](C)CO)C(=O)c2cc(NS(=O)(=O)c3ccc(Cl)cc3)ccc2O1	active
O=C(C[C@@H]1CC=CC[C@H](NC(=O)OCC2c3ccccc3-c3ccccc32)C(=O)O[C@H](c2ccccc2)CNC1=O)N[C@H](CO)Cc1ccccc1	active
C[C@@H]1CCCCO[C@H](CN(C)C(=O)Nc2cccc3ccccc23)[C@@H](C)CN([C@H](C)CO)C(=O)c2cc(NC(=O)Nc3ccc(C(F)(F)F)cc3)ccc2O1	inactive
Cc1ccc(S(=O)(=O)Nc2ccc3c(c2)C(=O)N([C@H](C)CO)C[C@@H](C)[C@@H](CN(C)S(C)(=O)=O)OCCCC[C@H](C)O3)cc1	inactive
CC(C)NC(=O)Nc1ccc2c(c1)C(=O)N([C@@H](C)CO)C[C@@H](C)[C@H](CN(C)Cc1ccc(Cl)c(Cl)c1)OCCCC[C@@H](C)O2	inactive
COCC#Cc1ccc2c(c1)O[C@H](CN(C)S(=O)(=O)c1cccc(F)c1)[C@H](C)CN([C@H](C)CO)S2(=O)=O	inactive
O=C(N[C@H]1CC=CC[C@H](CC(=O)N(CCO)Cc2ccccc2)C(=O)NCC(c2ccccc2)OC1=O)OCC1c2ccccc2-c2ccccc21 (stereo not given in full)	inactive
C[C@H](CO)N1C[C@H](C)[C@@H](CN(C)C(=O)Cc2ccncc2)Oc2cc(C#CC3CCCCC3)ccc2S1(=O)=O	inactive
C[C@@H]1CN([C@@H](C)CO)C(=O)Cc2cc(NS(=O)(=O)c3cn(C)cn3)ccc2O[C@H]1CN(C)C	inactive
Cc1noc(C)c1NC(=O)Nc1ccc2c(c1)C(=O)N([C@@H](C)CO)C[C@@H](C)[C@@H](CN(C)C(=O)NC(C)C)O2	inactive
C[C@H]1CN([C@@H](C)CO)C(=O)c2c(c3ccccc3n2C)-c2ccccc2CO[C@H]1CN(C)Cc1cccc(C(F)(F)F)c1	inactive
COc1ccc2c3c([nH]c2c1)[C@@H](CO)N(C[C@]13CCN(CC1)S(=O)(=O)c1cn(cn1)C)C(=O)Nc1ccc(cc1)F	inactive

Structure (SMILES)	cytotoxicity call
C=CCC[C@H](Cc1ccc(F)cc1)C(=O)OC[C@@H](NC(=O)[C@@H](CC=C)CC(=O)N(CCO)Cc1ccccc1)c1ccccc1	active
Cc1noc(C)c1NC(=O)Nc1cccc2c1O[C@@H](CN(C)C(=O)NC(C)C)[C@H](C)CN([C@H](C)CO)C2=O	inactive
C[C@@H]1CN([C@H](C)CO)C(=O)CCCn2nncc2CO[C@@H]1CN(C)C(=O)Nc1cccc(Oc2ccccn2)c1	inactive
C[C@H]1CN([C@@H](C)CO)C(=O)c2cccc(NC(=O)Nc3ccc(C(F)(F)F)cc3)c2O[C@@H]1CN(C)Cc1ccc(-c2ccccc2)cc1	inactive
COc1ccc(S(=O)(=O)Nc2ccc3c(c2)C(=O)N([C@@H](C)CO)C[C@@H](C)[C@@H](CN(C)C(=O)Nc2ccc(C(F)(F)F)cc2)OCCCC[C@@H](C)O3)cc1	inactive
C[C@@H]1CN([C@@H](C)CO)C(=O)Cc2cc(NC(=O)CCC(F)(F)F)ccc2O[C@H]1CN(C)Cc1ccc(Cl)c(Cl)c1	active
O=C(C[C@H]1C[C@@H]2c3cc(NC(=O)c4cccnc4)ccc3O[C@@H]2[C@H](CO)O1)NCc1cc(F)ccc1F	inactive
COCC(=O)Nc1ccc2c(c1)C(=O)N(C)C[C@@H](OC)[C@@H](C)CN(C(=O)Cc1cccnc1)[C@@H](C)CO2	inactive
Clc1ccc(C(c2ccc(Cl)cc2)[n+]2ccn(C[C@@H](OCc3ccc(Cl)cc3Cl)c3ccc(Cl)cc3Cl)c2)cc1	active
C[C@H](CO)N1C[C@H](C)[C@H](CN(C)Cc2ccccc2)OCCCC[C@H](C)Oc2ccc(NC(=O)Nc3ccc(F)cc3)cc2C1=O	inactive
CC(=O)Nc1ncc(CN2CCOCC2)s1	inactive
C[C@H](CO)N1C[C@H](C)[C@H](CN(C)Cc2ccccc2)OCCCC[C@H](C)Oc2ccc(NC(=O)CCC(F)(F)F)cc2C1=O	inactive
C[C@@H]1CN([C@H](C)CO)S(=O)(=O)c2ccc(/C=C/c3ccccc3)cc2O[C@@H]1CN(C)C(=O)Nc1cc(F)ccc1F	inactive
Cc1noc(C)c1NC(=O)N(C)C[C@H]1Oc2c(NC(=O)NC(C)C)cccc2C(=O)N([C@H](C)CO)C[C@H]1C	inactive
C[C@@H]1CN([C@@H](C)CO)C(=O)Cc2cc(NC(=O)Cc3ccccc3)ccc2O[C@H]1CN(C)Cc1ccc(Cl)c(Cl)c1	inactive
C[C@@H]1CN([C@@H](C)CO)C(=O)Cc2cc(NC(=O)Nc3ccc(C(F)(F)F)cc3)ccc2O[C@@H]1CN(C)C(=O)Nc1ccc(F)cc1	active
C[C@@H]1CN([C@H](C)CO)S(=O)(=O)c2ccc(C#Cc3ccncc3)cc2O[C@@H]1CN(C)C(=O)C1CCOCC1	inactive
C[C@H](CO)N1C[C@H](C)[C@H](CN(C)Cc2ccc(O)cc2)OCc2ccccc2-c2c(n(C)c3ccccc23)C1=O	inactive
Clc1ccc(COC(Cn2ccnc2)c2ccc(Cl)cc2Cl)c(Cl)c1.O=[N+]([O-])O (stereo not given)	inactive
CC(=O)N[C@H](Cc1ccc2ccccc2c1)C(=O)N[C@H](Cc1ccc(Cl)cc1)C(=O)N[C@H](Cc1cccnc1)C(=O)N[C@@H](CO)C(=O)N(C)[C@@H](Cc1ccc(O)cc1)C(=O)N[C@H](CC(N)=O)C(=O)N[C@@H](CC(C)C)C(=O)N[C@@H](CCCCNC(C)C)C(=O)N1CCC[C@H]1C(=O)N[C@H](C)C(N)=O	inactive
